Drawing on PubChem BioAssay (NCI), this text covers growth for 14 compounds.

Some test systems named below: NCI-H23 lung; NCI-H226 lung; NCI-H322M lung; HOP-62 NSCLC; NCI-H460 lung; HOP-92 NSCLC; NCI-H522 lung; A549/ATCC NSCLC; 786-0 renal; COLO 205 colon.
What all share (assay): NCI-60 one-dose screen, 48 h (100 = growth as untreated, 0 = no growth, -100 = all killed)
Holding throughout (settings): 10 µM unless noted

Molecules are shown by their SMILES. About 83,000 compounds went through this panel and 20% of them were active in at least one assay; those are over-represented in the sample as a whole.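 Each cell line was grown in a 96-well plate and treated with one concentration of compound for 48 hours. Values below 10 were considered active.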 Unmarked numbers belong to inactive results. The source made the active and inactive calls.

For `N#CC1=C(N)Oc2c(cnn2-c2ccc([N+](=O)[O-])cc2[N+](=O)[O-])C1c1ccccc1` (stereo not given), the growth was 104% in the assay with NCI-H23 lung; 97% in the assay on NCI-H226 lung; 97.7% in the assay with NCI-H322M lung; 98.3% in the assay on HOP-62 NSCLC; 103% in the assay with NCI-H460 lung; 75.6% in the assay on HOP-92 NSCLC. In addition, the growth with NCI-H522 lung is 95.3%; with A549/ATCC NSCLC, 103%; in the assay with 786-0 renal it was 114%; with COLO 205 colon, 111%.
As for `NC(=NCCCOc1ccc(F)cc1)Nc1ccc(Cl)cc1`, the growth in the assay on NCI-H23 lung is 46%; in the assay on NCI-H226 lung, 65.7%; in the assay with NCI-H322M lung, 60.1%; with HOP-62 NSCLC it was 46.6%; with NCI-H460 lung it was 84.2%; in the assay on HOP-92 NSCLC, 60.7%. Also, the growth in the assay with NCI-H522 lung is 76.5%; in the assay with A549/ATCC NSCLC, 53%; with 786-0 renal, 71.4%; in the assay on COLO 205 colon it was -69.6% (active).
For the compound `CCc1ccc(-c2cn3ccnc3c(-c3ccc4ncn(Cc5ccccc5)c4c3)n2)cc1`, the growth was 77% in the assay on NCI-H23 lung; 98.5% with NCI-H226 lung; 99.1% in the assay on NCI-H322M lung; 82.1% in the assay with HOP-62 NSCLC; 58% in the assay with NCI-H460 lung; 63.9% in the assay with HOP-92 NSCLC. Besides, the growth in the assay on NCI-H522 lung was 54.1%; in the assay with A549/ATCC NSCLC it was 54.6%; with 786-0 renal it was 61.9%; with COLO 205 colon, 65.8%.
`COCCCN1CC(O)=C(c2nc(-c3ccc(C)cc3)cs2)C1=N`: the growth in the assay with NCI-H23 lung was 96%; in the assay with NCI-H226 lung it was 96.3%; with NCI-H322M lung, 97.3%; with HOP-62 NSCLC, 91.6%; in the assay on NCI-H460 lung, 153%; with HOP-92 NSCLC it was 147%. Moreover, the growth was 106% in the assay on NCI-H522 lung, 85.4% in the assay with A549/ATCC NSCLC, 94.8% in the assay on 786-0 renal and 133% in the assay with COLO 205 colon.
As to `COc1cc(-c2n/c(=C\c3c(O)[nH]c4ccc(Cl)cc34)cc3c2=Nc2ccccc2-3)ccc1F`, the growth in the assay with NCI-H23 lung is 17.2%; in the assay on NCI-H226 lung, 60.5%; with NCI-H322M lung, 66.5%; in the assay with HOP-62 NSCLC, 3.23% (active); in the assay with NCI-H460 lung, 0.147% (active); in the assay on HOP-92 NSCLC it was -26.3% (active). Also, the growth in the assay on NCI-H522 lung was 3.18% (active); in the assay with A549/ATCC NSCLC it was -52.2% (active); in the assay on 786-0 renal, -56.8% (active); in the assay on COLO 205 colon it was 7.9% (active).
For the compound `COc1cc(/C(C)=C(\c2ccc(Cl)cc2)c2ccc(OCCN3CCCC3)cc2)ccc1F`, the growth in the assay with NCI-H23 lung was 67.4%; in the assay on NCI-H226 lung, 87.8%; in the assay with NCI-H322M lung it was 71%; in the assay with HOP-62 NSCLC, 87.2%; in the assay on NCI-H460 lung, 6.04% (active); with HOP-92 NSCLC it was 52.4%. The growth with NCI-H522 lung was 80%; with A549/ATCC NSCLC, 57.1%; with 786-0 renal it was 71.4%; with COLO 205 colon, 16.3%.
Take `COc1ccc(/C=C/c2nc(Nc3cccc(NC(C)=O)c3)c3ccccc3n2)cc1`: the growth with NCI-H23 lung was 87.6%; in the assay on NCI-H226 lung, 82.3%; in the assay with NCI-H322M lung, 45.5%; in the assay on HOP-62 NSCLC, 82.1%; in the assay on NCI-H460 lung, 84.3%; with HOP-92 NSCLC, 69.4%. For the same compound, the growth was 75.9% in the assay on NCI-H522 lung, 55.4% in the assay with A549/ATCC NSCLC, 88.9% with 786-0 renal and 105% in the assay on COLO 205 colon.
In the case of `C/C(=N\NC(=O)CSc1nc2ccccc2c(=O)n1CCc1ccc(S(N)(=O)=O)cc1)c1ccccn1`, the growth is 50.4% in the assay with NCI-H23 lung; 43.4% with NCI-H226 lung; 25.9% in the assay with NCI-H322M lung; 25.2% with HOP-62 NSCLC; 12.1% in the assay with NCI-H460 lung; 67.5% in the assay on HOP-92 NSCLC. Also, the growth in the assay with NCI-H522 lung is 18.9%; in the assay on A549/ATCC NSCLC, 21.1%; in the assay with 786-0 renal, 34.8%; with COLO 205 colon it was 8.47% (active).
For `NS(=O)(=O)c1ccc(CCn2c(SCC(=O)c3ccc(Cl)cc3)nc3ccccc3c2=O)cc1`, the growth is 95.2% in the assay with NCI-H23 lung; 104% in the assay on NCI-H226 lung; 96.3% in the assay on NCI-H322M lung; 96.1% in the assay with HOP-62 NSCLC; 105% with NCI-H460 lung; 109% with HOP-92 NSCLC. Besides, the growth in the assay on NCI-H522 lung is 96.7%; in the assay with A549/ATCC NSCLC it was 103%; in the assay with 786-0 renal it was 92.4%; in the assay on COLO 205 colon, 113%.
As for `O=Cc1ccc(-c2cn3ccnc3c(-c3ccc4ncn(Cc5ccccc5)c4c3)n2)cc1`, the growth in the assay with NCI-H23 lung is 45.5%; in the assay on NCI-H226 lung it was 99.5%; in the assay with NCI-H322M lung, 88.8%; in the assay on HOP-62 NSCLC, 76.2%; with NCI-H460 lung it was 62.2%; with HOP-92 NSCLC, 57%. In addition, the growth is 74.7% in the assay with NCI-H522 lung, 103% with A549/ATCC NSCLC, 53.3% in the assay with 786-0 renal and 126% in the assay with COLO 205 colon.
On to `CCCCCCCCOc1ccc(/C=N/Nc2cc(C)nc3ccc(Br)cc23)cc1`, for which the growth in the assay on NCI-H23 lung is 81.9%; with NCI-H226 lung it was 97.4%; in the assay with NCI-H322M lung, 95.6%; with HOP-62 NSCLC, 87.5%; in the assay with NCI-H460 lung, 16.1%; with HOP-92 NSCLC it was 105%. The growth is 71.6% in the assay with NCI-H522 lung, 27.9% in the assay on A549/ATCC NSCLC, 28.9% in the assay with 786-0 renal and 83.9% in the assay on COLO 205 colon.
For `C=C1C(=O)O[C@H]2[C@H]1CC/C(CNS(=O)(=O)c1cccc3ccccc13)=C\CC[C@@]1(C)O[C@@H]21`, the growth is 57.9% with NCI-H23 lung; 57.8% in the assay on NCI-H226 lung; 91.2% with NCI-H322M lung; 94.9% in the assay with HOP-62 NSCLC; 73.8% in the assay with NCI-H460 lung; 12.1% with HOP-92 NSCLC. The growth in the assay with NCI-H522 lung is -63.9% (active); in the assay on A549/ATCC NSCLC, 83.5%; in the assay on 786-0 renal, 26.1%; in the assay with COLO 205 colon, 8.89% (active).
`COc1cccc(C(=O)NNc2nc(Cl)nc(N3CCN(C(c4ccccc4)c4ccccc4)CC3)n2)c1`: the growth with NCI-H23 lung is 45.3%; with NCI-H226 lung it was 94.9%; in the assay with NCI-H322M lung, 88.9%; in the assay with HOP-62 NSCLC it was 92.8%; in the assay with NCI-H460 lung, 102%; with HOP-92 NSCLC, 77%. Moreover, the growth in the assay with NCI-H522 lung is -13.6% (active); with A549/ATCC NSCLC it was 101%; with 786-0 renal, 82%; in the assay on COLO 205 colon, 76.6%.
`Nc1c(S(=O)(=O)O)cc2c3c(cccc13)C(=O)OC2=O`: the growth in the assay with NCI-H23 lung is 94.9%; in the assay with NCI-H226 lung, 105%; in the assay with NCI-H322M lung, 107%; in the assay with HOP-62 NSCLC, 93.9%; with NCI-H460 lung it was 105%; in the assay with HOP-92 NSCLC, 90.7%. In addition, the growth in the assay on NCI-H522 lung was 104%; in the assay on A549/ATCC NSCLC, 116%; in the assay on 786-0 renal it was 102%; in the assay with COLO 205 colon, 111%.
